From PubChem BioAssay
SMN2 splice up: increases expression of the SMN2 splice variant; Potency, µM (top dose mostly 46.1 µM), without a hit: at the top dose activity change, positive = activation, hits mostly activators; 210,000 compounds, 2.8% hits; HEK293 SMN2-luciferase splicing reporter, luminescence, 30-36 h; AID 1458; further: % of control where 0% means no effect; nearly all actives have a fitted effect of over 55% in size
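qHTS luciferase splicing reporter: luminescence rises when SMN2 exon 7 is included in transfected HEK293 cells. Compound exposure lasted 30-36 h at 37C, with 4.5 mM final sodium butyrate as control, followed by a ONE-Glo read.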
ELG1 genotox: genotoxicity induction in ELG1-luciferase HEK293T cells; HEK293T ELG1-luciferase reporter, luminescence, 16 h; Potency, µM (titrated, usually from 46 µM), for the others: top-dose activity change, positive = activation, most hits filed as activators; 330,000 compounds, 1.3% hits; AID 504466; further: % of control where 0% means no effect; nearly all actives have a fitted effect of over 60% in size
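ELG1-luciferase HEK293T cells, 2,000/well; compound pinned in; 16 hr, 37 °C, 5% CO2; ONE-Glo, 30 min RT; luminescence on CCD imager.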
Rab9 prom act: activators of Rab9 promoter; Potency, µM (top dose mostly 9.22 µM), inactives show top-dose activation, negative = inhibition, usual class: activators; AID 485297; Huh7 Rab9 promoter-luciferase reporter, luminescence, 24 h; 320,000 compounds, 2.8% hits; further: % of control where 0% means no effect; nearly all actives have a fitted effect of over 60% in size
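Cell-based reporter: Huh7 stable for Rab9 promoter-driven luciferase, plated in reduced-serum medium with 10% FBS at 1500 cells/well, compound-treated 24 h at 37 °C, luminescence read after 10 min reagent.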
NPC1 prom act: activates the NPC1 promoter. Huh7 NPC1 promoter luciferase reporter, 24 h. Potency, µM (highest dose often 9.22 µM), for the others: at the highest dose activation, usual class: activators. 320,000 compounds, 2.4% hits. AID 485313; further: % of control where 0% means no effect; nearly all actives have a fitted effect of over 60% in size
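Luminescence read-out of NPC1 promoter-driven luciferase in stably transfected Huh7 cells; compounds delivered in DMSO and left 24 h at 37C, 5% CO2, qHTS titration format.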
KinaseGlo FLuc: counter-screen: inhibitors of Kinase-Glo firefly luciferase. Q27757. Kinase-Glo luciferase, ATP luminescence, 8 min. Potency, µM (top dose mostly 38.3 µM), for inactives: at the top dose activity change, negative = inhibition, most hits filed as inhibitors. 200,000 compounds, 0.28% hits. AID 1379; further: on the % scale 0 is the no-effect control and ±100 the full control effect; nearly all actives have a fitted effect of over 60% in size
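Light output from Kinase-Glo luciferase with luciferin and 10 uM ATP in 50 mM imidazole pH 7.2, KCl, MgCl2, Tween 20, BSA; compound pin-delivered, 8-min ambient incubation, then luminescence read.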
FLuc modulator: inhibits or activates purified firefly luciferase, miR-21 counter-screen; purified FLuc, Km substrates, luminescence inhibition; Potency, µM (highest dose often 57.5 µM), inactives show at the highest dose activity change, negative = inhibition, usual class: inhibitors; 360,000 compounds, 6.9% hits; P08659;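 further: plate controls were vehicle for no effect and reference inhibitor for full effect; nearly all actives have a fitted effect of over 55% in size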
Target sequence (P08659 whole entry, looked up): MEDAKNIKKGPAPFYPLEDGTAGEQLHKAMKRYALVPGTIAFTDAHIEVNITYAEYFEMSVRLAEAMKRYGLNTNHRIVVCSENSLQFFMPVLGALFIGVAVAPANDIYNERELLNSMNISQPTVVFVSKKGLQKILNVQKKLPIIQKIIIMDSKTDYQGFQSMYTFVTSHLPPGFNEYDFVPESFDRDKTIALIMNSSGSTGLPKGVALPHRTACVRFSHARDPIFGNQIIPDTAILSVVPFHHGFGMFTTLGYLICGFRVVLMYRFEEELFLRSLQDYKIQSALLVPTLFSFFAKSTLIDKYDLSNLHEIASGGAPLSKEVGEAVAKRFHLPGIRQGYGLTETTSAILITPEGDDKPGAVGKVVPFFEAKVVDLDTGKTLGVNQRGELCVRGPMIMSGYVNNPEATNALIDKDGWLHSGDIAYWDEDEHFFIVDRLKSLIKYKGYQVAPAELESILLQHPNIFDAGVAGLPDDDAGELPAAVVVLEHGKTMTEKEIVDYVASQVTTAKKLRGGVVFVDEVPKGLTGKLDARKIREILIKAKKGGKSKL
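Biochemical qHTS of compounds, final roughly 60 µM downward over six points, against 10 nM purified firefly luciferase using Km concentrations of substrates (10 uM D-luciferin, 10 uM ATP) in Tris acetate pH 7.5 buffer; luminescence output.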
* marks the source's active call; other numbers are inactive results; ? = inconclusive; / = no result shown; [ ] = remark or other dose. The list is not random: actives were taken first. Their share in the collection is about 7.5%. The call rests on the fitted dose curve; in most records, active means well fitted curve in the direction sought with a large enough effect; inconclusive means small, poorly fitted or top-dose-only effect, or another doubt; inactive means no such curve, though single readings can be large; an effect the other way counts as inactive or inconclusive. Potency means the concentration at half of the fitted maximal effect.

SMILES	SMN2 splice up	ELG1 genotox	Rab9 prom act	NPC1 prom act	KinaseGlo FLuc	FLuc modulator
O=C(Cn1c(=O)oc2ccccc21)NCc1ccc(Cl)cc1	/	/	/	/	/	2%
O=C(NCCc1ccccc1)C1CCC(=O)N(Cc2ccc(Cl)cc2)C1 (centres undefined)	/	2%	0%	4%	/	-3%
Cc1ccc(-n2ncc3c(SCc4ccccn4)ncnc32)c(C)c1	1.8µM*	0%	?	1%	7%	?
CNc1ccccc(C(=O)/C=C/c2ccccc2OC)c1=O	-24%	-5%	2%	1%	-5%	21µM*
O=C(NCCc1cccc(Cl)c1)c1cccs1	16µM*	?	1.8µM*	2.2µM*	-3%	15µM*
O=C(NC(=S)Nc1ccc2c(c1)OCCO2)c1cccc(Br)c1	13µM*	?	3.2µM*	3.2µM*	0%	11µM*
NC(=O)CSc1nnc(NC(=O)c2ccc(S(=O)(=O)N3CCOCC3)cc2)s1	/	0%	7%	2%	/	?
CC(=O)c1ccc(NC(=O)Cc2cccs2)cc1	/	?	2.5µM*	2.8µM*	/	?
Cc1nn(-c2ccccc2)c(C)c1/C=N/Nc1nc2ccccc2[nH]1	3.2µM*	5.2µM*	0.5µM*	0.71µM*	10µM*	0.85µM*
NNC(=O)c1cc2cc(OC(F)(F)F)ccc2[nH]1	/	-1%	-3%	-6%	/	0%
Cc1cc(OCC(=O)Nc2ccc(Br)cc2)cc2c1C(=O)CC(C)(C)O2	/	-8%	-6%	-7%	/	-13%
O=C(CSc1cn(CCNC(=O)c2ccccc2F)c2ccccc12)Nc1ccc2c(c1)OCCO2	-16%	/	/	/	/	13µM*
CC(=O)C[C@H](O)CC(=O)[C@H]1OC(=O)[C@H](C)C/C=C\Cc2ccccc21	/	0%	-2%	-1%	/	7%
O=C(N/N=C/C=C/c1ccccc1)c1cccs1	?	9%	1.8µM*	?	2%	15µM*
CCCCC(=O)OCC(=O)Nc1ccc(OC(F)F)cc1	-16%	1%	8%	0%	-3%	?
Cc1ccc(C(=O)N/N=C\c2ccccn2)cn1	/	0%	-1%	9%	/	19µM*
CCOc1cc(CNC(=O)c2ccc(Cn3c(=O)c4cccn4c4cccnc43)cc2)ccc1OC	/	/	/	/	/	-9%
CSCCNC(=O)c1ccc(C(C)(C)C)cc1	?	?	4µM*	4µM*	-5%	3µM*
COC(=O)Cc1coc2cc(OC)ccc12	/	4%	-1%	-5%	/	-10%
O=C(O)c1cc(-c2ccc(/C=C3/SC(=S)N(Cc4ccccc4)C3=O)o2)ccc1Cl	19%	-8%	28%	23%	1%	?
Cc1ccc2nc(C)cc(SCC(=O)N/N=C/c3ccco3)c2c1	/	-7%	-6%	-9%	/	3%
CCOc1ccc(CNC(=O)C2=Cc3cc(Br)ccc3OC2)cc1OC	/	/	/	/	/	-8%
Cc1ccccc1Nc1c(-c2c[nH]c3ccccc23)nc2cccc(C)n12	11µM*	/	/	/	/	2%
CC(=O)Nc1sc(/C(C#N)=C/c2ccc(Cl)c(Cl)c2)nc1-c1ccc(C)cc1	-32%	-4%	-2%	0%	-3%	0%
Cc1cccc(C)c1OCc1nc2c3cnn(-c4ccccc4F)c3ncn2n1	1%	/	/	/	/	?
CC(O)COc1ccc(/C(=N/O)c2ccccc2)cc1 (centres undefined)	8%	0%	-2%	1%	7%	?
Cc1cccc(C)c1N1CCN(C(=O)Nc2ccc3c(c2)OCCO3)CC1	-13%	0%	?	?	0%	9.5µM*
N/C(=N\OC(=O)/C=C/c1ccccc1Cl)c1ccccn1	?	?	0.28µM*	0.5µM*	?	0.6µM*
COc1ccc(N=C2NC(=O)S/C2=C\c2ccc(N(C)C)cc2)cc1	?	?	?	?	-3%	21µM*
